According to PubChem BioAssay AID1214 (Sanford-Burnham Center for Chemical Genomics, 2008):
The whole screen tested about 190,000 compounds, of which about 10 (0.005%) were called active.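 How the source made its calls: active means activation factor of 2 or more at 20 µM, relative to plate controls; inactive means the rest.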 Only a sample is shown.

target: Mannose-6-phosphate isomerase (Homo sapiens) (UniProt P34949); assay: activators of human PMI, primary screen, biochemical, fluorescence intensity, near-Km mannose 6-phosphate (AID 1214); conditions: purified human PMI, coupled resazurin fluorescence, 20 min; at 20 µM; active compounds read high; 1 = vehicle control, 0 substrate-free wells
Sequence (P34949 whole entry, looked up): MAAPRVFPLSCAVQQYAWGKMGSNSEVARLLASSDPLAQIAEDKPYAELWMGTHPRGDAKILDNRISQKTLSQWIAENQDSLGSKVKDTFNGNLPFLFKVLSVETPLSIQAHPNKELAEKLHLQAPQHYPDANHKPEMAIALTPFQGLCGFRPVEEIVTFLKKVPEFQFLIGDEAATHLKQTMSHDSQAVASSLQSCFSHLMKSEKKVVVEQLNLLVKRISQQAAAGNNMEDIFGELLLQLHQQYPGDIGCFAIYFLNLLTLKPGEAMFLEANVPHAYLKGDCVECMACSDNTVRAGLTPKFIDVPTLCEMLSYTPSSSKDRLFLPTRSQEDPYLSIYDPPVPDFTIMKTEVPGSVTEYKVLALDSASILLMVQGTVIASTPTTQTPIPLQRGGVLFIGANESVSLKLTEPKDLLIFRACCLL

Activation factor, inactive:
COC(=O)c1cc(NC(=O)CN2CCN(C(C)=O)CC2)cc(C(=O)OC)c1 0.9
C/C(N)=C(/C#N)C(=O)COC(=O)CNS(=O)(=O)c1ccc(C)cc1 1
CCNC(=O)CC1C(=O)N(c2ccc(F)cc2)C(=O)N1CCc1sccc1C (stereo not given) 1.1
CCOc1ccc(C(C)=O)cc1CSc1nnc(-c2ccncc2)n1CCOC 1.1
CCOCCCNCc1ccc(OCc2ccc(F)cc2)c(OC)c1 0.9
CCCCc1nnc(NC(=O)CSc2nc(N)cc(=O)[nH]2)s1 0.8
O=C(NCCN1C(=O)S/C(=C\c2cccnc2)C1=O)c1cccc(OC(F)F)c1 0.9
O=C1/C(=C\c2cccnc2)CN(Cc2ccccc2)C/C1=C\c1cccnc1 0.9
Cc1nnc(SC(C(=O)Nc2cc(Cl)cc(Cl)c2)c2ccccc2)[nH]c1=O (stereo not given) 1
CC(C)CC(=O)NC(=S)NNC(=O)c1cccc([N+](=O)[O-])c1 0.9
CC1CCCCN1C(=S)NCc1ccccc1 (stereo not given) 0.9
CN(C)S(=O)(=O)c1ccc(NC(=O)N2CCOCC2)cc1 1
Cc1cc(C(=O)COC(=O)CNC(=O)c2ccc(F)cc2)c(C)n1Cc1ccco1 0.9
Cc1ccc2nc(-c3cccnc3)c(NC3CCCC3)n2c1 0.9
CC(C)[C@H](NC(=O)c1ccc(F)cc1)C(=O)OCC(=O)NC(=O)c1cccn1C 0.9
CCOC(=O)C1=C(C)OC(N)=C(C#N)C1c1cncc(-c2ccc(F)cc2)c1 (stereo not given) 1.1
CCC(C)NC(=O)c1nn(C)c(=O)c2ccccc12 (stereo not given) 1.1
O=C(CN1C(=O)CC(c2ccccc2)S(=O)(=O)c2ccccc21)NC1CCCC1 (stereo not given) 1.1
N#Cc1ccc(CSc2nnc3ccccn23)cc1 1
Cc1ccnc(SCC(N)=O)n1 1.1
CCC(C)(C)C1CCC(=NNC(=O)c2ccc(Br)o2)CC1 (stereo not given) 1
CCOC(=O)/C(=N\Nc1ccccc1[N+](=O)[O-])c1csc(Nc2ccccc2)n1 0.9
COC(=O)C(C)N=Cc1ccccc1 (stereo not given) 0.9
Cc1onc(C(=O)NN)c1C(=O)N1CCN(C(c2ccccc2)c2ccccc2)CC1 0.9
CCOCCCNC(=O)C(NC(=O)Cc1c[nH]c2ccccc12)c1ccc(OC)cc1 (stereo not given) 0.9
CC/C(O)=C1\C(=O)CC(C)(C)CC1=NCCc1nc2ccccc2[nH]1 1.1
N#Cc1ccccc1NC(=O)c1cccc(COc2ccc(Cl)cc2Cl)c1 0.9
CCCCc1ccc(NC(=S)NCCCN2CCOCC2)cc1 1
COc1cc(CNCCN(C)C)ccc1OCc1c(F)cccc1Cl 1
O=C(CCNC(=O)Cn1ccc2ccccc2c1=O)NCCC1=CCCCC1 1
Cn1c(=O)c2cc(S(=O)(=O)NCCC(=O)Nc3ccc(F)cc3F)ccc2n(C)c1=O 1
Cc1cccc(C)c1NC(=O)C1(N(C(=O)c2ccccn2)c2ccc(O)cc2)CCCCC1 0.9
Cc1ccc(CN2CCN(Cc3ccccc3-c3ccco3)CC2CCO)o1 (stereo not given) 0.9
CCOCCCNC(=O)C(NC(=O)c1ccccc1O)c1ccccc1 (stereo not given) 1.1
O=C(Cc1ccccc1)NNC1CC(=O)N(c2ccc(Br)cc2)C1=O (stereo not given) 0.9
Cc1ccc(-c2ccc(/C=C(\C#N)C(N)=S)o2)c([N+](=O)[O-])c1 1
Cn1cc(C(=O)NCc2ccccc2F)cn1 1
OC1CSc2nc3ccccc3n2C1 (stereo not given) 0.9
CCN(C(=O)COC(=O)c1cc(NS(=O)(=O)c2ccc(Cl)c([N+](=O)[O-])c2)ccc1O)C1CCCCC1 0.8
COCCCNC(=O)C1CCC(CNS(=O)(=O)c2ccc(OC)cc2)CC1 (stereo not given) 1
COc1ccc(N2CCN(C(C)=C3C(=O)c4ccccc4C3=O)CC2)cc1 0.9
COc1ccc(OC)c(-n2c(=S)[nH]c3cc(C(=O)N4CCCCC4)ccc3c2=O)c1 1
Cn1c(CNC(=O)c2ccccc2F)nnc1SCc1ccc(F)cc1 1.2
COc1ccc2c(c1)c(=O)c(C(=O)c1ccc(Cl)cc1)cn2CC(=O)Nc1ccc(F)cc1 1
CC(C)NC(=S)Nc1cccc2cnccc12 1
O=C(N/N=C/c1ccc(Cl)cc1)c1nc2ccc([N+](=O)[O-])cc2c(=O)[nH]1 1
CCCNC(=O)OC[C@H]1O[C@H](CCO/N=C/[C@@H](NS(=O)(=O)c2ccc(C)cc2)[C@H](C)/C=C/CC(=O)OC)C=C[C@@H]1Oc1ccc(OC)cc1 0.9
O=C(Nc1nnc(SCc2ccccc2Cl)s1)c1cccc([N+](=O)[O-])c1 0.9
CSc1ccc(CNCCN2CCOCC2)cc1 1.1
CC(C)(C)NC(=O)NC(=O)COC(=O)Cc1c(F)cccc1Cl 1.2
CCCCCC1CCC(c2nnc(SCC(C)=O)o2)CC1 (stereo not given) 1
Cc1ccccc1OCCC(=O)OCC(=O)NC(C)c1ccccc1 (stereo not given) 1
O=C(CSc1cccc[n+]1[O-])c1ccc(-c2ccccc2)cc1 1.2
Cc1cc([N+](=O)[O-])nn1CC(=O)Nc1ccc(Cc2ccncc2)cc1 1
COCCNC(=O)C(OC(=O)c1cccs1)c1ccc(F)cc1 (stereo not given) 1
Cc1ccc(S(=O)(=O)N2CCN(CC(=O)N/N=C/c3ccc(Br)s3)CC2)cc1 0.9
CN(CC(=O)NCCc1ccccn1)S(=O)(=O)c1ccc(Cl)cc1 0.9
CC1=C(C(=O)Nc2cc(C)ccn2)C(c2cnn(C)c2)C2=C(CC(c3ccccc3)CC2=O)N1 (stereo not given) 1
O=C(Nc1ccc(CSc2ccccc2)cc1)c1ccc(CN2CCOCC2)cc1 1.1
COc1ccc(Cl)cc1NC(=O)C(C)N1CCc2ccccc21 (stereo not given) 1.1
Cc1ccn(CC(=O)N2N=C(C(F)F)CC2(O)C(F)F)n1 (stereo not given) 1.1
N#Cc1c(C(F)(F)F)cc(-c2ccc(Cl)cc2)nc1SCC(=O)O 1
CCOC(=O)C1CCN(S(=O)(=O)c2cc(F)ccc2OC)CC1 1
COCCNc1nc2nonc2nc1N(C)Cc1ccc(C)cc1 0.9
Cc1ccc(NC(=O)CC(=O)Nc2ccc(C)cc2)cc1 1
CCOC(=O)C1=C(N)N(c2ccc(C)cc2)C2=C(C(=O)CCC2)C1c1cccs1 (stereo not given) 1
CN(C)/C=C(/C(=O)c1ccccc1Cl)S(C)(=O)=O 1
COC(=O)c1nc(NC(=O)c2ccc(C(C)(C)C)cc2)n[nH]1 1.1
CC(C)Oc1ccc(/C=C(\NC(=O)/C=C/c2ccco2)C(=O)NCCc2nc3ccccc3[nH]2)cc1 0.9
O=C(c1ccccc1)c1ccc(OCC(O)CN2CCCC2)cc1 (stereo not given) 1
COc1cc(S(=O)(=O)N2CCOCC2)ccc1NC(=O)COc1ccc(N(C)S(=O)(=O)c2ccc(C)cc2)cc1 1
Cc1cc(C#N)c(SCC(N)=O)nc1-c1ccc(F)cc1 1.1
CC1=NNC(=O)C1CCC(=O)N/N=C\c1cccc(Cl)c1 (stereo not given) 1
CCOC(=O)c1sc2nc(C)nc(SCC(N)=O)c2c1C 1.1
COC(=O)c1cc(NC(=O)c2nn(C)c(=O)c3ccccc23)cc(C(=O)OC)c1 1
CCC(C(=O)Nc1ccc(C(C)C)cc1)c1ccccc1 (stereo not given) 1
CC(C)(C)c1ccc(/C=C/C(=O)Nc2ncccn2)cc1 1
COC(=O)c1ccc(NC(=O)CSc2nncc3ccc(OC)c(OC)c23)cc1 1
COc1ccc(OCC(O)CNC(=O)Nc2ccc(Cl)cc2)cc1 (stereo not given) 0.9
Cc1ccc(CN2CCN(/N=C/c3cccnc3)CC2)c(C)c1 1.1
CCC(C)(C)NC(=O)CN(Cc1cccs1)C(=O)CNS(=O)(=O)c1ccc(F)cc1 1.1
COc1cccc(CC2(CO)CCCN(CC3=Cc4cc(OC)ccc4OC3)C2)c1 (stereo not given) 0.9
CC1CCN(c2ccc(C(=O)NCc3ccc4c(c3)OCO4)cc2[N+](=O)[O-])CC1 0.8
Cc1cccc(C2=N/C(=C/c3cccs3)C(=O)O2)c1 1
CCc1cc(C(=O)OC)c(NC(=O)CC2Sc3ccc(C(F)(F)F)cc3NC2=O)s1 (stereo not given) 0.9
Cc1ccc(C(=O)N/C(=C/c2ccc(-c3cccc([N+](=O)[O-])c3)o2)C(=O)NCCCN(C)C)cc1 1
COC(=O)NNC(=O)C1CCC(C)CC1 (stereo not given) 1.1
COC(=O)C(NS(=O)(=O)c1ccc(F)cc1)c1ccccc1 (stereo not given) 1
COc1ccc(Cl)cc1NC(=O)Cn1nc(-c2ccc(C)cc2)n(C)c1=S 1.1
CCc1ccc(N(CC(=O)Nc2sc3c(c2C(=O)OC)CCCC3)S(C)(=O)=O)cc1 0.8
CN(CCOc1ccc(Br)cc1)CC(=O)Nc1cccc(S(=O)(=O)NC2=NCCC2)c1 0.9
OCCC1CN(Cc2ccc3nsnc3c2)CCN1C1CCCCC1 (stereo not given) 0.9
O=C(CSc1nnc2ccc(-c3ccncc3)nn12)N1CCCCC1 1
COc1cccc(C(=O)NCCSc2ccc(Br)cc2)c1 1.1
N#CCOc1ccc(C2=NO[C@@H]3[C@@H]4C[C@@H]([C@H]5C(=O)N(c6ccc7c(c6)OCO7)C(=O)[C@@H]45)[C@H]23)cc1 0.9
Cn1cc(/C=C/C(=O)N2CCCC(C(=O)c3ccc(C(F)(F)F)cc3)C2)cn1 (stereo not given) 1
COc1ccc(CCCc2nnc(SCc3nc4ccccc4c(=O)[nH]3)n2C)cc1 1
CN(C)c1ccc(/C=N/NC(=O)C(O)c2ccc(Br)cc2)cc1 (stereo not given) 1
Nc1nc(NC(=O)/C=C/c2ccccc2)nn1-c1ccccc1 1
COc1ccc(OC)c(C(=O)c2ccc(C(=O)N3CCN(Cc4csc(C)n4)CC3)cc2)c1 1
O=C(Cc1ccccc1)NCC1OCCc2ccccc21 (stereo not given) 0.9
O=Cc1ccc(OCc2cn3ccccc3n2)cc1 1.1
CCCCC1S/C(=N/N=C/c2cccs2)NC1=O (stereo not given) 1.3
Cc1cc2oc(C(=O)Nc3c(C)n(C)n(-c4ccccc4)c3=O)c(C)c2cc1Cl 1.1
CN1CCC(=NNC(=O)c2ccc(N(Cc3ccc(Cl)cc3)S(C)(=O)=O)cc2)CC1 0.8
